# Experimental data reported in PubChem BioAssay.
# Activity calls are given as the source filed them.
# What was measured:
# [1] = binders of probe aFSTL3 on microarray, primary screen, stem cell growth factor project, biochemical, small-molecule microarray, fluorescence 635/667 (AID 1064); conditions: higher = more signal;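 also: measures binding of the biotinylated anti-FSTL3 antibody to printed compounds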
# [2] = binders from COS7 lysate, DM2A8 probe, primary screen, torsin A project, cell lysate, small-molecule microarray, fluorescence 635/667 (AID 1065); conditions: higher = more signal, COS7 lysate expressing mutant human TOR1A
# [3] = binders of probe aFGF2 on microarray, primary screen, stem cell growth factor project, biochemical, small-molecule microarray, fluorescence 635/667 (AID 1067); conditions: higher = more signal;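 also: measures binding of biotinylated aFGF2 protein to printed compounds on slides; z-score merges feature fluorescence and signal-to-noise across triplicate slides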
# [4] = binders of probe aFGF10 on microarray, primary screen, stem cell growth factor project, biochemical, small-molecule microarray, fluorescence 635/667 (AID 1071); conditions: higher = more signal;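 also: score merges 667 nm spot intensity and signal to noise from triplicate slides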
# [5] = target: Neurogenic locus notch homolog protein 2 (Homo sapiens) (UniProt Q04721); assay: Notch2 binders on small-molecule microarrays, primary screen, biochemical, small-molecule microarray, 635 nm fluorescence, stem cell growth factors (AID 1073); conditions: Notch2 binding, higher = more signal
# Sequence of Neurogenic locus notch homolog protein 2 (Homo sapiens) (Q04721 whole entry, looked up, canonical isoform): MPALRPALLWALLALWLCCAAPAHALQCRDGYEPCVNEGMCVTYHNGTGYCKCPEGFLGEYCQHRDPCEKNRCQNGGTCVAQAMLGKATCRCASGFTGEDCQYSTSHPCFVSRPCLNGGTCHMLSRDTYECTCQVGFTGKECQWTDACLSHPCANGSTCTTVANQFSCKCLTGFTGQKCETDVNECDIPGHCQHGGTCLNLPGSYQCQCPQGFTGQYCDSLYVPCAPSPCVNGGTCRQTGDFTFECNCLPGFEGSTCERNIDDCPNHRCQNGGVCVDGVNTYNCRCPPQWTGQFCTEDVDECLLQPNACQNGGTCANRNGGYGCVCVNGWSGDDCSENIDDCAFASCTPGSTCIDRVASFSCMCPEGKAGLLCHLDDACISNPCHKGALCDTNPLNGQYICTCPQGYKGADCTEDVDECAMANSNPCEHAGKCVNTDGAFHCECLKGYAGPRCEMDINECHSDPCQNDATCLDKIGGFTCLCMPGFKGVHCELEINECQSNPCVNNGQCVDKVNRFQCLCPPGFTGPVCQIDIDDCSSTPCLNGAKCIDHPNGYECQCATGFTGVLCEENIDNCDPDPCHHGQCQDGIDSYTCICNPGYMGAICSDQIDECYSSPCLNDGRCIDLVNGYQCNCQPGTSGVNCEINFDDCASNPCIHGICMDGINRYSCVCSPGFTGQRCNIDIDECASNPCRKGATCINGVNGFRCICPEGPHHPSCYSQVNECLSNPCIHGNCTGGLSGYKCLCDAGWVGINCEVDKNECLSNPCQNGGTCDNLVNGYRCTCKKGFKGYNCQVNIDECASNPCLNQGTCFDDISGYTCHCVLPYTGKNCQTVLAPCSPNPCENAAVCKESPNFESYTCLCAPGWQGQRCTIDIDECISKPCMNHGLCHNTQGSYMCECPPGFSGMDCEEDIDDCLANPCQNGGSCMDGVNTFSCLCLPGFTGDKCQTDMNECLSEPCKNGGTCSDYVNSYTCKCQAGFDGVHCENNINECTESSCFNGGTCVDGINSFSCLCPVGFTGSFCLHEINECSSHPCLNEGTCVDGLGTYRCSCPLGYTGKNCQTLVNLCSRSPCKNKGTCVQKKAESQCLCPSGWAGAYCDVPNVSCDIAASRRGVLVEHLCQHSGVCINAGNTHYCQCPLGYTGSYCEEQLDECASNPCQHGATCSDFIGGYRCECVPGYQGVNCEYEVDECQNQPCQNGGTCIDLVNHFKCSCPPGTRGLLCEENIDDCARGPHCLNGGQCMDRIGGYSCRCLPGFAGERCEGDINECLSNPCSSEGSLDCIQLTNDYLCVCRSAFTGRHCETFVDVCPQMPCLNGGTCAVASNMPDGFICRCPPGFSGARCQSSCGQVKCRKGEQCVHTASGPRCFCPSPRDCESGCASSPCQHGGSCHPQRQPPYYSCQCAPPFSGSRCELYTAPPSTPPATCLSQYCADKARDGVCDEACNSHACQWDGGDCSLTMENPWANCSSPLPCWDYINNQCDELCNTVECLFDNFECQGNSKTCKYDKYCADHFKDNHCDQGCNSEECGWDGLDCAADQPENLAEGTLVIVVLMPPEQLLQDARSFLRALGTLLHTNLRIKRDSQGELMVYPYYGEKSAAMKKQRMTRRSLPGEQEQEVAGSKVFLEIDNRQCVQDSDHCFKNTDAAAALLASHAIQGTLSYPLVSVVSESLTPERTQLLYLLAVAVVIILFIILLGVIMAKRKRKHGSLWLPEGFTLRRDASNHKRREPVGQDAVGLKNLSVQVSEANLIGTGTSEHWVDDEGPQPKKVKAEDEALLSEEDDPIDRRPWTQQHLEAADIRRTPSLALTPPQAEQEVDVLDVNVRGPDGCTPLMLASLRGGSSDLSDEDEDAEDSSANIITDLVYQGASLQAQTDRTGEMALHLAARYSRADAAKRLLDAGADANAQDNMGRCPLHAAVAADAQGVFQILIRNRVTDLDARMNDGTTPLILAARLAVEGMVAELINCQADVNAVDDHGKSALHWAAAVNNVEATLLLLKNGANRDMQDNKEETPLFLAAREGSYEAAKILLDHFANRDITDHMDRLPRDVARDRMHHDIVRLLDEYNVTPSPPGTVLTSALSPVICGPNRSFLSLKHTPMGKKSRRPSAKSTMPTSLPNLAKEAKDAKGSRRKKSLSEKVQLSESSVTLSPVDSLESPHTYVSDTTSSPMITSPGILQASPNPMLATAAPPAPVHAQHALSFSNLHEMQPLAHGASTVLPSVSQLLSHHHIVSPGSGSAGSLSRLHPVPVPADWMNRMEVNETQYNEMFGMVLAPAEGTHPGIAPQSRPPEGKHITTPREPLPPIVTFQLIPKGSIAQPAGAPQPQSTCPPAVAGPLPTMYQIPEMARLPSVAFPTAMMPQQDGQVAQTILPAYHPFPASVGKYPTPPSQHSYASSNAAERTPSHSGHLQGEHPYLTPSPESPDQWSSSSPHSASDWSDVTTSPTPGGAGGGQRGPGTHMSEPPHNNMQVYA
# [6] = target: Pro-neuregulin-1, membrane-bound isoform (Homo sapiens) (UniProt Q02297); assay: NRG1 binders on small-molecule microarrays, primary screen, psychiatric disease protein project, biochemical, small-molecule microarray, fluorescence 635/667 (AID 1075); conditions: NRG1 binding, 635 nm fluorescence, higher = more signal;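 also: score combines 667 nm spot fluorescence with signal to noise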
# Sequence of Pro-neuregulin-1, membrane-bound isoform (Homo sapiens) (Q02297 whole entry, looked up, the tested form may be a part, canonical isoform): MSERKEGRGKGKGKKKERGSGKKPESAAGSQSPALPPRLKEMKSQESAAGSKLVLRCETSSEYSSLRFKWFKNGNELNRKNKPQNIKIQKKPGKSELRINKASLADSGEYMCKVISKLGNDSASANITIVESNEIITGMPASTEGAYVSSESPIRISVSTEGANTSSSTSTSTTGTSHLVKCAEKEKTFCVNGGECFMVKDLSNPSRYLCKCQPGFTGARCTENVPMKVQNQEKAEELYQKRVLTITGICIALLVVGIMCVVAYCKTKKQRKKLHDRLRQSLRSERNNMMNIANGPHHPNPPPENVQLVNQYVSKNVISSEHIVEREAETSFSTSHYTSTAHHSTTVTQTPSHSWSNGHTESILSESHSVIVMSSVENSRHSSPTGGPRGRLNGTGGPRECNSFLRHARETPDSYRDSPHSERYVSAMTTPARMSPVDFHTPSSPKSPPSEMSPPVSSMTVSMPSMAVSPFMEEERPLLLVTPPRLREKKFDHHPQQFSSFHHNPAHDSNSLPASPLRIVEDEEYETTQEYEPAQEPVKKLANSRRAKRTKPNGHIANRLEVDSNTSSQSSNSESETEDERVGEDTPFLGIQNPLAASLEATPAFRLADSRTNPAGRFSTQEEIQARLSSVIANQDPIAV
# [7] = tested on: Neuregulin-1 EGF-like domain; assay: binders of neuregulin-1 EGF-like domain, primary screen, biochemical, small-molecule microarray, 635 nm fluorescence (AID 1081); conditions: small-molecule microarray binding, higher = more signal;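 also: binding of the protein to compounds printed on small-molecule microarray slides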
# [8] = FRG1 promoter luciferase signal modulators, primary screen, FRG1 inhibition for FSHD, cell-based, C2C12 myotubes, firefly/Renilla luciferase, luminescence (AID 1084); conditions: higher = more signal, called active from +8 up or from −8 down
# [9] = binders of probe aFST on microarray, primary screen, stem cell growth factor project, biochemical, small-molecule microarray, fluorescence 635/667 (AID 1086); conditions: higher = more signal;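 also: score merges 667 nm fluorescence with signal-to-noise of each printed compound spot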
# [10] = binders of probe aHhip on microarray, primary screen, stem cell growth factor project, biochemical, small-molecule microarray, fluorescence 635/667 (AID 1087); conditions: higher = more signal;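 also: score merges spot fluorescence at 667nm with spot signal to noise ratio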
smiles,measurement,setting,value
C=CCOC(=O)[C@H]1[C@@H]2C(=O)O[C@@H](c3ccccc3)[C@@H](c3ccccc3)N2[C@@H](c2ccc(OCCOC(=O)[C@H]3C[C@H]4C(=O)N5CCC[C@H]5C(=O)N4[C@H]3c3ccc(O)cc3)cc2)[C@]12C(=O)Nc1ccccc12,composite z-score,[1],-0.168
same,composite z-score,[2],0.847
same,composite z-score,[3],0.0069
same,composite z-score,[4],0.516
same,composite z-score,[5],1.47
same,composite z-score,[6],1.33
same,composite z-score,[7],1.4
same,z-score,[8],1.31 (inactive)
same,composite z-score,[9],0.0557
same,composite z-score,[10],0.0881
COc1ccc(C(=O)Nc2ccc(CN3C(=O)[C@@]4(O[C@@H](CCO)[C@H]([Si](C)(C)c5ccc(OC)cc5)[C@H]4C)c4ccccc43)cc2)cc1,composite z-score,[1],-0.0338
same,composite z-score,[2],0.623
same,composite z-score,[3],-0.113
same,composite z-score,[4],0.187
same,composite z-score,[5],0.912
same,composite z-score,[6],1.22
same,composite z-score,[7],1.1
same,z-score,[8],-3.12 (inactive)
same,composite z-score,[9],0.25
same,composite z-score,[10],-0.0645
CN(C)C(=O)[C@]1(Cc2ccccc2N=[N+]=[N-])N=C(c2ccc(OCCCO)cc2)O[C@@H]1c1ccccc1,composite z-score,[1],0.127
same,composite z-score,[2],0.227
same,composite z-score,[3],0.0901
same,composite z-score,[4],0.071
same,composite z-score,[5],1.31
same,composite z-score,[6],1.78
same,composite z-score,[7],1.13
same,z-score,[8],-2.65 (inactive)
same,composite z-score,[9],0.627
same,composite z-score,[10],-0.374
COc1cc2c(cc1O)C(C1CC1)N(Cc1cc3c(cc1Br)OCO3)CC2 (stereo not given),composite z-score,[1],0.423
same,composite z-score,[2],0.97
same,composite z-score,[3],-0.119
same,composite z-score,[4],-0.974
same,composite z-score,[5],-0.695
same,composite z-score,[6],0.502
same,composite z-score,[7],1.02
same,z-score,[8],1.21 (inactive)
same,composite z-score,[9],-0.734
same,composite z-score,[10],-0.394
C=CC[C@]1(C(=O)N2CCCCC2)N=C(c2ccc(OCCCO)cc2)O[C@H]1c1ccccc1,composite z-score,[1],1.08
same,composite z-score,[2],0.785
same,composite z-score,[3],0.0472
same,composite z-score,[4],0.452
same,composite z-score,[5],0.668
same,composite z-score,[6],1.77
same,composite z-score,[7],1.17
same,z-score,[8],-1.11 (inactive)
same,composite z-score,[9],1.63
same,composite z-score,[10],1.27
COc1cc(CO)cc(I)c1O[C@H]1C=C(C(=O)NCCO)C[C@@H](N(CCN2CCOCC2)C(=O)C2CCOC2)[C@@H]1O (stereo not given in full),composite z-score,[1],-0.458
same,composite z-score,[2],0.158
same,composite z-score,[3],-0.12
same,composite z-score,[4],0.501
same,composite z-score,[5],-0.0056
same,composite z-score,[6],-0.0813
same,composite z-score,[7],-0.479
same,z-score,[8],-1.22 (inactive)
same,composite z-score,[9],0.0409
same,composite z-score,[10],1.25
O=C1OCCC/C=C\[C@H]2OC34C=CCN(Cn5nnc6ccccc65)C(=O)[C@H]3N(CCCCCCO)C(=O)[C@@H]4C12 (stereo not given in full),composite z-score,[1],0.144
same,composite z-score,[2],1.57
same,composite z-score,[3],-0.167
same,composite z-score,[4],-1.04
same,composite z-score,[5],-0.969
same,composite z-score,[6],0.0553
same,composite z-score,[7],1.25
same,z-score,[8],-0.584 (inactive)
same,composite z-score,[9],-0.582
same,composite z-score,[10],-0.273
CN1C(=O)C2C=CC(C(O)C3CC=CCC3)N(NC(=O)OC(C)(C)C)C2C1=O (stereo not given),composite z-score,[1],-0.138
same,composite z-score,[2],0.23
same,composite z-score,[3],0.218
same,composite z-score,[4],0.752
same,composite z-score,[5],1.29
same,composite z-score,[6],1.64
same,composite z-score,[7],1.21
same,z-score,[8],2.23 (inactive)
same,composite z-score,[9],0.879
same,composite z-score,[10],-0.0296
C=CCOC(=O)[C@@H]1[C@H]2C(=O)O[C@H](c3ccccc3)[C@H](c3ccccc3)N2[C@H](c2ccc(OCCOC(=O)[C@@H]3C[C@@H]4C(=O)N[C@@H](CCCC[N+](C)(C)C)C(=O)N4[C@@H]3c3cccc(OCCO)c3)cc2)[C@@]12C(=O)Nc1ccc(I)cc12,composite z-score,[1],0.443
same,composite z-score,[2],0.54
same,composite z-score,[3],0.0378
same,composite z-score,[4],0.291
same,composite z-score,[5],0.872
same,composite z-score,[6],0.498
same,composite z-score,[7],1.23
same,z-score,[8],3.07 (inactive)
same,composite z-score,[9],0.493
same,composite z-score,[10],-0.117
COCC(=C=CC[C@@H](O)c1ccccc1OCCO)C[C@@H](O)c1cc(Cl)cc(Cl)c1O,composite z-score,[1],-0.685
same,composite z-score,[2],0.528
same,composite z-score,[3],-0.0276
same,composite z-score,[4],1.14
same,composite z-score,[5],1.09
same,composite z-score,[6],0.935
same,composite z-score,[7],1
same,z-score,[8],-0.914 (inactive)
same,composite z-score,[9],0.624
same,composite z-score,[10],0.164
O=C1NC(=O)C2C1C=CC(C(O)Cc1ccccc1)N2Nc1ccc(Cl)cc1Cl (stereo not given),composite z-score,[1],0.536
same,composite z-score,[2],-0.169
same,composite z-score,[3],-0.0374
same,composite z-score,[4],-0.634
same,composite z-score,[5],0.614
same,composite z-score,[6],2
same,composite z-score,[7],0.371
same,z-score,[8],1.53 (inactive)
same,composite z-score,[9],0.337
same,composite z-score,[10],0.176
O=C1[C@H]2C=C(Br)[C@H](C[C@@H]2c2ccccc2)[C@@]12CO2,composite z-score,[1],-0.357
same,composite z-score,[2],0.324
same,composite z-score,[3],-0.0265
same,composite z-score,[4],0.328
same,composite z-score,[5],0.299
same,composite z-score,[6],-0.406
same,composite z-score,[7],0.57
same,z-score,[8],1.36 (inactive)
same,composite z-score,[9],0.0322
same,composite z-score,[10],-0.0645
COCCOC(=O)N1C(=O)[C@@]2(c3ccccc31)[C@H](c1ccccc1OCCO)N1[C@H](c3ccccc3)[C@H](c3ccccc3)OC(=O)[C@H]1[C@@H]2C(=O)Nc1nc2ccccc2s1,composite z-score,[1],-0.223
same,composite z-score,[2],1.03
same,composite z-score,[3],0.0186
same,composite z-score,[4],1.11
same,composite z-score,[5],1.02
same,composite z-score,[6],0.961
same,composite z-score,[7],1.21
same,z-score,[8],-1.02 (inactive)
same,composite z-score,[9],0.215
same,composite z-score,[10],0.0274
CCOc1cc(C(O)C2C=CC3C(=O)N(c4ccccc4)C(=O)C3N2Nc2ccccc2)ccc1O (stereo not given),composite z-score,[1],0.259
same,composite z-score,[2],0.107
same,composite z-score,[3],0.252
same,composite z-score,[4],1.03
same,composite z-score,[5],0.66
same,composite z-score,[6],1.8
same,composite z-score,[7],1.2
same,z-score,[8],0.893 (inactive)
same,composite z-score,[9],0.771
same,composite z-score,[10],-0.189
